Results from the supplement of paper PMC9334596.
“And” between values parts separate entries of the source, which are not always exact repeats. Identical values can stand only once. Whole data set: some 5,300 compounds, median “PER2::LUC luminescence relative to vehicle control” near 0.96, cut for the highest 2% near 1.3. The sample holds the highest values, similar compounds and a random draw of the others, so the mix is not that of the screen.

System: mPer2Luc MEF
Assay: PER2::LUC luminescence relative to vehicle control (fold of vehicle); higher = higher PER2::LUC reporter signal
Conditions: 10 µM
Method in brief: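 Each value gives PER2::LUC luminescence as fold of vehicle control, measured with the ONE-Glo luciferase assay system in mouse embryonic fibroblasts carrying the mPer2Luc reporter. Cells grown in DMEM with 10% FBS at 37 °C and 5% CO2 were seeded at ~3000 per well in 384-well plates. Library compounds were added at 10 μM 48 h later, and readings were taken 24 h and 30 h after treatment.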

| SMILES | PER2::LUC luminescence (time after treatment 24 h) | PER2::LUC luminescence (time after treatment 30 h) |
| --- | --- | --- |
| NCCc1ccccc1 | 1.03 | 1.04 |
| C=CCc1ccc(OC)cc1 | 0.993 | 0.968 |
| O=C(O)[C@@H]1C[C@H]2C[C@@H](CP(=O)(O)O)CC[C@H]2CN1 | 1.03 | 0.966 |
| CC(C)CC(NC(=O)C(Cc1ccccc1)NC(=O)CNC(=O)C(C)NC(=O)C(N)Cc1ccc(O)cc1)C(=O)O (stereo not given) | 1.03 | 0.904 |
| CCCN1C[C@H](C)N([C@H](c2ccc(C(=O)N(CC)CC)cc2)c2cccc(OC)c2)C[C@H]1C | 0.894 | 0.899 |
| NNC(N)=O | 1.09 | 0.875 |
| NCCc1ccc(O)cc1 | 1.03 and 0.947 | 0.942 and 0.934 |
| CC1(C)C(=O)N(c2ccc(C#N)c(C(F)(F)F)c2)C(=S)N1c1ccc(C(N)=O)c(F)c1 | 1.06 | 1.11 |
| O=[N+]([O-])c1cc([As](=O)(O)O)ccc1O | 1.08 | 1.54 |
| COc1cc2c(cc1F)C(c1ccccc1Cl)=Nc1c(n[nH]c1C)N2 | 0.461 | 0.367 |
| C=C(C)c1cc2cc(C(C)=O)c(O)cc2o1 | 1.31 | 1.39 |
| CC(=O)Nc1cc([As](=O)(O)O)ccc1O | 1.04 and 1.02 | 1.06 and 0.878 |
| O=[N+]([O-])c1ccc([As](=O)(O)O)cc1 | 1.13 | 0.866 |
| Cc1o[nH]c(=O)c1CC(N)C(=O)O (racemic) | 0.875 | 0.984 |
| COC1=CC(=O)O[C@@H](/C=C/c2ccc3c(c2)OCO3)C1 | 0.149 | 0.152 |
| CC(=O)OCC1=C[C@H]2[C@@H]3C(C)(C)[C@]3(OC(=O)Cc3ccccc3)C[C@@H](C)[C@]2(O)[C@@H]2C=C(C)C(=O)[C@@]2(O)C1 | 1.21 | 1.09 |
| COc1ccc(C(C)(C)C)cc1CN[C@H]1C2CCN(CC2)[C@H]1C(c1ccccc1)c1ccccc1 | 0.868 | 0.939 |
| NC(CCCCCP(=O)(O)O)C(=O)O (racemic) | 1.22 | 1.09 |
| COC(N)=O | 1.07 | 1.01 |
| NCCc1c[nH]c2ccc(O)cc12 | 0.925 | 0.97 |
| COc1ccc(O)c(C(C)(C)C)c1.COc1ccc(O)cc1C(C)(C)C | 0.868 | 1.18 |
| COc1ccc(/C=C/c2cc(O)cc(O)c2)cc1 | 1.69 | 1.76 |
| NCCc1ccccn1 | 0.99 | 1.45 |

| SMILES | PER2::LUC luminescence (time after treatment 24 h) | PER2::LUC luminescence (time after treatment 30 h) |
| --- | --- | --- |
| CCCC(=O)O[C@@H]1[C@@H](C)[C@@]2(O)[C@@H](C=C(CO)C[C@]3(O)C(=O)C(C)=C[C@@H]23)[C@@H]2C(C)(C)[C@]12OC(=O)CCC | 1.13 | 0.899 |
| CC(=O)Oc1ccc(/C=C/c2cc(OC(C)=O)cc(OC(C)=O)c2)cc1 | 1.76 | 1.65 |
| COC1=CC(=O)O[C@@H](/C=C/c2ccccc2)C1 | 1.28 | 1.35 |
| COc1cc(=O)oc(/C=C/C=C/C=C/C(C)=C/[C@@]2(C)O[C@H](C)[C@](C)(O)[C@H]2O)c1C | 0.952 | 0.913 |
| CC1=C[C@]23C(=O)[C@@H](C=C(CO)[C@@H](O)[C@]2(O)[C@H]1O)[C@H]1[C@@H](C[C@H]3C)C1(C)C | 0.981 | 0.957 |
| O=C(O)CF | 1.08 | 1.08 |
| CC(=O)OC12CC(C)C3(O)C4C=C(C)C(=O)[C@@]4(O)CC(CO)=C[C@H]3C1C2(C)C (stereo not given in full) | 1.15 | 0.967 |
| C=CCN1CC[C@@]2(C)c3cc(O)ccc3C[C@@H]1C2C (single isomer, unassigned; (+)) | 0.969 | 0.939 |
| C[C@@H]1OC(=O)[C@H]2C[C@H]3CCCC[C@@H]3[C@@H](/C=C/[C@H]3CCC[C@H](C)N3C)[C@@H]12 | 0.807 | 0.884 |
| Cc1[nH]c2ccc(O)cc2c1CCN | 1.08 and 1.05 | 0.977 and 1.35 |
| NC(=O)CI | 1.59 | 1.31 |
| OCC1C(O)C(O)C2C(O)CCN12 (stereo not given) | 1.1 | 1.08 |
| N=C(N)NCCCCCCCCCCNC(=N)N | 0.972 | 0.965 |
| NCC(CC(=O)O)c1ccc(Cl)s1 (racemic) | 1.04 | 0.985 |
| CCN(CC)C(=O)NC1CC2c3cccc4[nH]cc(c34)CC2N(C)C1 (stereo not given) | 0.846 | 0.986 |
| Cc1ncc(C[n+]2csc(CCO)c2C)c(=O)[nH]1 | 1.01 | 0.895 |
| CN(C(=O)Cc1ccc(Cl)c(Cl)c1)[C@H](CN1CCCC1)c1cccc(N=C=S)c1 | 0.676 | 0.687 |
| Cn1cnc(CCN)c1 | 0.826 | 0.66 |
| CCCCCCC(=O)CCCCCC/C=C/C[C@@H](O)[C@H](O)[C@@](N)(CO)C(=O)O | 1.26 | 1.35 |
| COc1c2c3c4c(c(OC)c(=O)c5c(O)cc(OC)c(c6c(OC)cc(O)c(c1=O)c63)c54)[C@@H](C(C)=O)[C@@](C)(O)C2 | 1.14 | 1.06 |
| COC1=CC(=O)O[C@@H](CCc2ccc3c(c2)OCO3)C1 | 0.859 | 0.763 |
| CC[C@H](C)[C@@H]([C@@H](CC(=O)N1CCC[C@H]1[C@H](OC)[C@@H](C)C(=O)N[C@H](C)[C@@H](O)c1ccccc1)OC)N(C)C(=O)[C@@H](NC(=O)[C@@H](NC)C(C)C)C(C)C | 0.378 | 0.38 |
